Only some compounds are listed: those with a hit (about 3.6% of all), similar ones and a draw of the others.
PTEN del growth: growth suppression of PTEN-null HCT116, primary screen, cell-based, CellTiter-Glo; viability, % at 10 µM; hit rate 1.2% among 140,000; HCT116 PTEN-null viability, 60 h; stronger effect = lower value;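 active = viability at or below a set limit, 4 SD under the median of all tested compounds, cut at about 3.7% in these data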;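 also: PTEN knockout HCT116 line with beta catenin targeted HCT116 as companion control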
WT yeast gro inh: growth inhibition of WT strain, primary screen, mitochondrial fusion inhibitor project, WT and mutant strains, chemical genetic; mitochondrial fusion phenotypic screen; hit rate 2.1% among 190,000; inhibition, % at 10 µM; in the data active = inhibition above about 58%; tested in S. cerevisiae
bCat KO growth: primary screen for growth suppressors in beta-catenin knockout HCT116 cells (colon tumor, human); HCT116 beta-catenin knockout viability, CellTiter-Glo, 60 h; stronger effect = lower value; viability, % at 10 µM; hit rate 1.5% among 140,000; AID 818, 2007;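 active = viability at or under a set limit, the compound median less 4 SD, cut at about 6% in these data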
DAT uptake mod: changed hDAT dopamine uptake under cocaine IC80, either direction, primary screen, cocaine antagonist project, cell-based, LLC-PK1 hDAT, [14C]-dopamine uptake, MLSMR. Sodium-dependent dopamine transporter (Homo sapiens), Q01959. LLC-PK1 hDAT cells, [14C]-dopamine uptake with cocaine IC80; actives deviate in either direction. B-score at 10 µM. hit rate 1.3% among 110,000. AID 449768, 2010;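 active = Z score or B-score, a plate-position-corrected score, falls beyond the plate's 99.7% confidence bounds, in either direction; inactive = both scores lie inside the 99.7% bounds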
Target sequence (Q01959 whole entry, looked up): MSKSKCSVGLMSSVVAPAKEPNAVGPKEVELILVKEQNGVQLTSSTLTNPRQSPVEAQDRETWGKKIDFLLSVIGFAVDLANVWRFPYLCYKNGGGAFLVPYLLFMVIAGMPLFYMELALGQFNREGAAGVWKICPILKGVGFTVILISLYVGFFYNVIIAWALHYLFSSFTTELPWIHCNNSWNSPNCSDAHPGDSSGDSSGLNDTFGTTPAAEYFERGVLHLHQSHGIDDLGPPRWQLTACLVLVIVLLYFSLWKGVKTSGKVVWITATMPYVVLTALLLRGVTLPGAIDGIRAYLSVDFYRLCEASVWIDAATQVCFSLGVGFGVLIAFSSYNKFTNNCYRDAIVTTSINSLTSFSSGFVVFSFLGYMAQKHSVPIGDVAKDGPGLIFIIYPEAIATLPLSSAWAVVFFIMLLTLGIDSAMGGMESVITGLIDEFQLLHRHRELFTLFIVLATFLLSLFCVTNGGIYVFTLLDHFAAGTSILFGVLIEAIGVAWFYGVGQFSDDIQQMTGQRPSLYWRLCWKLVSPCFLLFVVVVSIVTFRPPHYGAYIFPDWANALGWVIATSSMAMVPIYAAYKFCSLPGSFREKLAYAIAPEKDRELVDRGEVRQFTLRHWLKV
Each line names hits and unclear results; the compound was inactive in the other large screens.

O=C(c1ccccc1)N1CCN(c2ncnc3c2cnn3-c2ccccc2)CC1	none
Cc1cccc(NC(=O)Cn2nnc3ccccc32)c1	none (no result: PTEN del growth, bCat KO growth, DAT uptake mod)
O=C1S/C(=C\c2ccc(O)c([N+](=O)[O-])c2)C(=O)N1c1ccccc1Cl	WT yeast gro inh 80 (no result: PTEN del growth, bCat KO growth, DAT uptake mod)
O=S(=O)(c1ccc(Cl)cc1)N1CCC2(CC1)CO2	none (no result: PTEN del growth, bCat KO growth, DAT uptake mod)
CSc1nncn1/N=C/c1ccc2c(c1)OCO2	WT yeast gro inh 64.0
Cc1ccccc1-n1c(C)cc(/C=N/Nc2ccc([N+](=O)[O-])cn2)c1C	none
CSc1nncn1/N=C/c1ccc([N+](=O)[O-])cc1	none (no result: PTEN del growth, bCat KO growth, DAT uptake mod)
O=C(Nc1ccccc1)C1=C[C@@H](c2ccc(C(F)(F)F)cc2)C[C@@H](OCc2ccc(CO)cc2)O1	WT yeast gro inh 63 (no result: PTEN del growth, bCat KO growth)
O=C(/C=C/c1ccco1)NC(=S)Nc1cc(-c2nc3ccccc3s2)ccc1Cl	PTEN del growth 1.6, bCat KO growth 2.6 (no result: DAT uptake mod)
Cc1cccc(OCCC(=O)NCC(=O)Nc2cccc(C)c2C)c1	none (no result: DAT uptake mod)
Cc1cc(C(=O)Cn2ncc(Cl)c(Cl)c2=O)c(C)n1CC(F)(F)F	PTEN del growth 0.8, bCat KO growth 0.5 (no result: DAT uptake mod)
COc1ccc(C(=O)CC(=O)C(=O)NCCc2cccc(C)c2)cc1	none (no result: DAT uptake mod)
COc1ccc(N2C(=O)c3ccccc3NC2c2ccc(OC)c(CSc3ccccn3)c2)cc1 (centres undefined)	none
CC(=O)Nc1nc(C)c(-c2csc(Nc3cccc([N+](=O)[O-])c3)n2)s1	PTEN del growth 1.7, bCat KO growth 1.8
CCOc1ccc(-c2nnc(NC(=O)c3ccc(OCC(C)C)c(OC)c3)o2)cc1	WT yeast gro inh 64
FC(F)C(F)(F)C(F)(F)C(F)(F)c1cc(-c2ccccc2)n[nH]1	WT yeast gro inh 70
CC(C)(C)n1nnnc1C(c1cccs1)N1CCCC2(CCCCC2)C1 (centres undefined)	WT yeast gro inh 78
CCc1ccc(/C=N/n2c(C)cc(C)c(C#N)c2=O)cc1	none (no result: DAT uptake mod)
CNC(=S)N(Cc1ccc(OC)cc1)Cc1cc2cccc(C)c2[nH]c1=O	none (no result: PTEN del growth, bCat KO growth, DAT uptake mod)
O=C1CSC(c2ccccc2Br)N1c1ccc(Cl)cn1 (centres undefined)	WT yeast gro inh 67 (no result: PTEN del growth, bCat KO growth, DAT uptake mod)
Cc1ccc(C(=O)NC(=S)Nc2ccccc2C(F)(F)F)cc1C	WT yeast gro inh 80
OCCN1CCN(CCCN2c3ccccc3Sc3ccc(Cl)cc32)CC1	PTEN del growth 2.3, WT yeast gro inh 96, bCat KO growth 1.5
COc1ccc(C(=O)c2ccc(Cl)cc2)cc1	none
COc1ccc(CN(CCC(c2ccc(F)cc2)C2CCOC(C)(C)C2)C(=O)c2ccco2)cc1 (centres undefined)	none (no result: DAT uptake mod)
CCOC(=O)N1CCN(CC(O)COCCC23CC4CC(CC(C4)C2)C3)CC1 (centres undefined)	WT yeast gro inh 60
COc1ccc2[nH]c3c(=O)n(Cc4ccc(C(=O)NCC5CCCO5)cc4)c(=S)[nH]c3c2c1 (centres undefined)	none (no result: PTEN del growth, bCat KO growth, DAT uptake mod)
O=C(Nc1cccc(F)c1)N(Cc1ccc(Cl)cc1)CC(O)C(F)(F)F (centres undefined)	WT yeast gro inh 71
CC(=O)Nc1nc(-c2ccccc2)nc(C)c1C(C)=O	DAT uptake mod -8.5
CC(C)N1CCC(N2CCN(CCCn3cccn3)CC2CCO)CC1 (centres undefined)	none (no result: PTEN del growth, bCat KO growth, DAT uptake mod)
CCCNc1nc(C)cc(-c2cc(C(=O)NCc3ccccc3)on2)n1	none (no result: PTEN del growth, WT yeast gro inh, bCat KO growth)
CC1CC2=C(NC(=S)NC2c2cccc(F)c2)/C(=C/c2cccc(F)c2)C1 (centres undefined)	WT yeast gro inh 61.3 (no result: PTEN del growth, bCat KO growth, DAT uptake mod)
CC1(C)Nc2ccccc2N(CCC(=O)N2CCOCC2)C1=O	DAT uptake mod 1.6
CC1CCN(c2ccccc2NC(=O)c2ccc(N3CCOCC3)c([N+](=O)[O-])c2)CC1	none
CC(C)C1CC(CCN2CCCCC2)(c2ccccc2)CCO1 (centres undefined)	none (no result: PTEN del growth, bCat KO growth, DAT uptake mod)
COc1cc(/C=C/C(=O)c2ccc(NS(=O)(=O)c3ccc(C)cc3)cc2)cc(OC)c1O	none (no result: DAT uptake mod)
C/C(=N/NC(=O)c1ccc(C)s1)c1cccc(NC(=O)COc2ccc(Cl)cc2Cl)c1	none
CC1=NN(c2cccc(C(=O)O)c2)C(=O)/C1=C\C=C/c1ccccc1	none (no result: PTEN del growth, bCat KO growth, DAT uptake mod)
Cc1ccc(CNc2ccc3c(c2)ncn3C(C)(C)C)cc1	none (no result: PTEN del growth, bCat KO growth, DAT uptake mod)
c1ccc(-c2nc(N3CCCCCC3)c3ccccc3n2)nc1	PTEN del growth 3.4, bCat KO growth 3.8, DAT uptake mod 2.1
CCCCCCCSc1nsc(N)n1	WT yeast gro inh 66
Cc1ccc(Nc2nc(N)nc(CN3CCN(Cc4ccc5c(c4)OCO5)CC3)n2)cc1C	none (no result: PTEN del growth, bCat KO growth, DAT uptake mod)
Cc1ccc2oc(-c3ccccc3)nc2c1	none
CCCCNC(=O)CC(NS(=O)(=O)c1ccc(C)cc1)c1ccco1 (centres undefined)	none
CN(C)S(=O)(=O)c1cccc2nsnc12	DAT uptake mod -2.04
Oc1ccccc1CN(Cc1ccco1)CC(O)COCc1ccc(Cl)cc1 (centres undefined)	WT yeast gro inh 68 (no result: DAT uptake mod)
Cc1cc(NS(=O)(=O)c2ccccc2)c(C)c(Cl)c1O	PTEN del growth 2.2, bCat KO growth 2.3
Cc1cc(N/N=C/c2ccccc2)nc(NCc2ccccc2)n1	WT yeast gro inh 61.8 (no result: DAT uptake mod)
COc1cc(C2N=C(c3ccccc3)NO2)cc(Br)c1O (centres undefined)	DAT uptake mod 2.61
Cc1ccc(OCCCCNC2CCCC(C)C2C)c(C)c1 (centres undefined)	WT yeast gro inh 63 (no result: PTEN del growth, bCat KO growth, DAT uptake mod)
COC(=O)c1cn(Cc2ccccc2C)nn1	none (no result: DAT uptake mod)
Cc1ccc2[nH]cc(C(=O)CN3CCN(C)CC3)c2c1	none
CC1CC1C(=O)OCC(=O)NCc1ccc(Cl)cc1Cl (centres undefined)	WT yeast gro inh 82 (no result: DAT uptake mod)
O=C(O)[C@@H](O)c1ccccc1	none (no result: PTEN del growth, bCat KO growth)
O=C(NN1CCCCC1)c1cccc2ccccc12	none (no result: PTEN del growth, bCat KO growth, DAT uptake mod)
C#CCNC(=O)C1=C[C@@H](c2ccc(C(F)(F)F)cc2)[C@H](CCCO)[C@@H](OCC)O1	none (no result: PTEN del growth, bCat KO growth)
COc1ccc2cc(CN(Cc3cccs3)Cc3nnnn3Cc3ccccc3)c(=O)[nH]c2c1	none
O=C(Nc1nc2ccccc2n1CCN1CCCCC1)c1ccco1	DAT uptake mod 0.97
S=C(Nc1ccc(Cl)cc1)c1nc2ccccc2s1	none
C/C(=N\Nc1nc2ccccc2[nH]1)c1cc2ccccc2o1	WT yeast gro inh 60.2 (no result: DAT uptake mod)
CCCCn1c(-c2csc(C(C)C)c2)n[nH]c1=S	WT yeast gro inh 65 (no result: DAT uptake mod)
CSc1nc2nccc(/C=C\c3ccccc3)n2n1	bCat KO growth 4.5
C/C(=N/NC(=O)c1cccs1)c1ccc(NC(=O)COc2ccc(Cl)cc2Cl)cc1	PTEN del growth 2.0, bCat KO growth 4.3
CCCCNC(=O)C1CCCN1C(=O)NC1CCCCC1 (centres undefined)	DAT uptake mod -7.87
Oc1ccc(Br)cc1/C=N/N1CCN(Cc2ccccc2)CC1	DAT uptake mod 2.4
Cc1cccc(Nc2nc(-c3cccs3)cs2)n1	WT yeast gro inh 72
